Compound activity from PubChem BioAssay.
HP1b chromo inh: HTS for Inhibitors of HP1-beta Chromodomain Interactions with Methylated Histone Tails | Chromobox protein homolog 1 (Homo sapiens), P83916 | AlphaScreen HP1-beta / biotin-H3K9me3 peptide binding | Potency, µM (doses to about 114 µM), inactives show at the highest dose activity change, negative = inhibition, actives largely listed as inhibitors | hit rate 0.56% among 390,000; note: nearly all actives have a fitted effect of over 70% in size
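AlphaScreen: HP1-beta (50 nM) preformed 30 min with biotin-H3(1-18)K9me3 peptide (50 nM) in PBS pH 7.4, 0.01% Tween-20. Compound added for 30 min at RT, then streptavidin donor/nickel chelate acceptor beads (10 ug/mL) for 30 min.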
G9a inh: qHTS Assay for Inhibitors of Histone Lysine Methyltransferase G9a. Histone-lysine N-methyltransferase EHMT2 (Homo sapiens), Q96KQ7. Potency, µM (titrated, usually from 102 µM), without a hit: at the highest dose activity, negative = inhibition, most hits filed as inhibitors. hit rate 8.8% among 350,000. G9a H3K9 monomethylation, AlphaScreen, 2 h; note: % is set by controls: 0 for no effect and ±100 for the full control effect; nearly all actives have a fitted effect of over 75% in size
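Enzyme 20 nM + cpd, 15 min RT; add b-H3K9 pep 500 nM / SAM 20 uM; 2 h RT; anti-H3K9me1 Ab 0.5 ug/mL + SA donor / anti-rabbit acceptor beads 20 ug/mL each, 10 min; AlphaScreen read.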
PLK1 PBD inh: qHTS for Inhibitors of PLK1-PDB (polo-like kinase 1 - polo-box domain): Primary Screen | Plk1 PBD binding of FITC phosphopeptide, fluorescence polarization | hit rate 2.8% among 360,000 | AID 720504, 2013 | Serine/threonine-protein kinase PLK1 (Homo sapiens), P53350 | Potency, µM, for inactives: max response, negative = inhibition, actives largely listed as inhibitors; note: series mostly up to about 57 µM; % is set by controls: 0 for no effect and ±100 for the full control effect; nearly all actives have a fitted effect of over 65% in size
Target sequence (P53350 whole entry, looked up, the tested form may be a part): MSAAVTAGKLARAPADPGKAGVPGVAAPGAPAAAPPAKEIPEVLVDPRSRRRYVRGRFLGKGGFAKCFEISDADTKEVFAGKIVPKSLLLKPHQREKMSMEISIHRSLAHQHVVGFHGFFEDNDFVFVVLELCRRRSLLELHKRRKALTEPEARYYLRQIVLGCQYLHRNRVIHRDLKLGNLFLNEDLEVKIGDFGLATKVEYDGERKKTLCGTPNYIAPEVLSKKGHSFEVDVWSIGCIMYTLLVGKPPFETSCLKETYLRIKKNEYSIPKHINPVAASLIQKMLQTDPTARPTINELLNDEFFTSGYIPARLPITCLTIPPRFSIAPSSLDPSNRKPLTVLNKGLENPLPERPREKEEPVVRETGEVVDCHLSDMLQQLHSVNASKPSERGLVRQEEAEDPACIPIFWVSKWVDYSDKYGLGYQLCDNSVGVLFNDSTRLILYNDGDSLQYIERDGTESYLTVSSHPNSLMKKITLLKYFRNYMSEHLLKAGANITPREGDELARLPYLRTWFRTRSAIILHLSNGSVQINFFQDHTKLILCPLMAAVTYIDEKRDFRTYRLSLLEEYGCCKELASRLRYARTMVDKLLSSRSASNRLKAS
BAZ2B inh: qHTS Assay for Inhibitors of BAZ2B; Bromodomain adjacent to zinc finger domain protein 2B (Homo sapiens), Q9UIF8; AlphaScreen BAZ2B-H3K14Ac peptide displacement; Potency, µM (series often up to 114 µM), inactives show top-dose activity change, negative = inhibition, actives largely listed as inhibitors; hit rate 4.4% among 360,000; AID 504333, 2011; note: % is set by controls: 0 for no effect and ±100 for the full control effect; nearly all actives have a fitted effect of over 60% in size
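AlphaScreen luminescence quantifies BAZ2B engagement of H3K14Ac peptide; the protein and biotinylated peptide are both at 50 nM final, buffer PBS pH 7.4 with 0.01% Tween-20, all steps at room temperature.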
JMJD2A Tudor inh: qHTS Assay for Inhibitors of JMJD2A-Tudor Domain. AlphaScreen JMJD2A-Tudor / H3K4me3 peptide binding. Lysine-specific demethylase 4A (Homo sapiens), O75164. AID 504339, 2011. Potency, µM (highest dose often 114 µM), for inactives: at the top dose activity change, negative = inhibition, usual class: inhibitors. hit rate 4.4% among 390,000; note: % is set by controls: 0 for no effect and ±100 for the full control effect; nearly all actives have a fitted effect of over 50% in size
Sfp inh: qHTS Assay for Inhibitors of Bacillus subtilis Sfp phosphopantetheinyl transferase (PPTase). Biochemical Sfp PPTase activity, qHTS. hit rate 3.5% among 310,000. AID 1490, 2009. Potency, µM, without a hit: largest response in the series, negative = inhibition, most hits filed as inhibitors. 4'-phosphopantetheinyl transferase ffp (Bacillus subtilis), Q9F4F7;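 note: the enzyme is Sfp with the accession as filed and its product quenches rhodamine fluorescence; 0% = enzyme reaction without inhibitor and -100% = no enzyme wells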
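Sfp 15 nM + cpd, 15 min RT; start w/ rhodamine-CoA 5 uM, BHQ-2-YbbR 12.5 uM (final); 50 mM Hepes pH 7.6, 10 mM MgCl2, 0.01% NP-40, 0.01% BSA; read 525/598 nm at 0 and 30 min.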
* marks the source's active call; other numbers are inactive results; u = inconclusive; x = no result given; [ ] = remark or other dose. The list is not random: actives were taken first. Their share in the collection is about 12%. Calls come from the whole dose curve; as a rule, active = well fitted curve in the direction sought with a large enough effect; inconclusive = small, poorly fitted or top-dose-only effect, or another doubt; inactive = no such curve, though single readings can be large; an effect the other way counts as inactive or inconclusive. Potency is the fitted concentration of half-maximal effect.

SMILES	HP1b chromo inh	G9a inh	PLK1 PBD inh	BAZ2B inh	JMJD2A Tudor inh	Sfp inh
CCc1ccc(Nc2nnc(SCc3cc(=O)n4ccsc4n3)s2)cc1	27%	2µM*	-15%	-4%	-17%	-4%
CC1CCCN(C(=O)CN2C(=O)CSc3ccc(S(=O)(=O)N4CCOCC4)cc32)C1 (stereo not given)	18%	15%[59 µM]	27µM*	-3%	-18%	1%
CCc1ccc(CN2CCC(n3nccc3NC(=O)c3ccccc3)CC2)o1	35%	18%	-9%	-30%	-30%	2%
O=C(CSc1nc2ccccc2[nH]1)N1CCN(c2ccccc2)CC1	17%	u	1%	-11%	-4%	2%
CCCCn1c(N)c(N(CC(C)C)C(=O)CSCc2c(C)noc2C)c(=O)[nH]c1=O	16%	45µM*	-8%	-15%	-5%	x
COc1ccc(C(=O)N2CCCC(C(=O)N3CCN(c4ccccc4)CC3)C2)cc1 (stereo not given)	17%	10%	1%	-3%	5%	9%
COc1ccc(-c2c3c(=O)n(C)c(=O)n(C)c3cn2Cc2cccnc2)cc1	47%	10µM*	-21%	-8%	-9%	-3%
Cc1cc(Nc2ccc(C(=O)O)cc2)n2nc(C)nc2n1	48%	-3%[59 µM]	-7%	10%	1%	15%
Clc1cccc(CN2CCc3c([nH]c4ccccc34)C2)c1	u	x	27µM*	50µM*	20µM*	u
CCOc1ccc(CN2CCNC(=O)C2CC(=O)NC2CCCCCC2)cc1 (stereo not given)	27%	40µM*	-6%	-26%	-21%	-4%
CCCN1C(=O)/C(=C\c2ccncc2)SC1=Nc1ccccc1	-27%	u	2%	u	u	1%
CCCC(=O)Nc1nnc(S(=O)(=O)N(C)Cc2ccc(Cl)cc2)s1	18%	-4%[59 µM]	x	-15%	-9%	x
Nc1nc(N2CCN(C(=O)c3ccco3)CC2)nc2ccccc12	53%	u	-17%	7%	3%[57.1 µM]	6%
COc1cc(C(=O)OCc2cc(=O)oc3c(C)c(C)ccc23)ccc1OC(F)F	-6%	16%	24µM*	5%	u	-5%
CC1CCN(c2nc3c(c(=O)n(C)c(=O)n3C)n2Cc2ccccc2)CC1	2%	u	-10%	-19%	-16%	-3%
N#Cc1c(Cl)cccc1-n1ccnc1	35%	49%[12.7 µM]	-3%	0%	3%	8%
CCOc1ccc(NC(=O)c2ccc(NC(=O)c3ccc(CN4CCOCC4)cc3)cc2)cc1	35%	-31%[12.7 µM]	-16%	-14%	-9%	16%
COCCN1CCN(C(=O)c2cc(COc3cc(C)ccc3C)on2)CC1	25%	21%	-2%	-38%	-17%	9%
O=C(O)c1cc2ccccc2c(N=Nc2cccnc2)c1O	u	50µM*	-8%	u	-32%	8%
CCCCCCC#CC1C=CC(Oc2ccc(C=O)cc2)C(CO)O1 (stereo not given)	x	x	x	x	x	5%
CN(C)C=Nc1nc2ccccc2nc1N1CCCC1	88%	45µM*	-10%	0%	12%	-28%
CCc1ccc(Nc2n[n+](-c3ccccc3)c(-c3cccc(C)c3)s2)cc1	11%	8%[2.33 µM]	-20%	35µM*	79µM*	x
Oc1ccc(C(=S)N2CCCCC2)cc1	-21%	45µM*	19µM*	0%	-15%	50µM*
O=C(O)C(=O)/C(=C\c1cccc(Cl)c1)c1ccc2ccccc2n1	29%	22µM*	-21%	79µM*	u	-22%
Cc1cc(C)nc(N/N=C/c2ccccc2OCC(=O)O)n1	0%	-4%[2.33 µM]	u	2%	2.5µM*	6.3µM*
SMILES	HP1b chromo inh	G9a inh	PLK1 PBD inh	BAZ2B inh	JMJD2A Tudor inh	Sfp inh
S=C(c1cn(Cc2ccc(Br)cc2)c2ccccc12)N1CCOCC1	u	u	30µM*	u	25µM*	23%
Cc1cc(C)c(OCC(=O)Nc2nc(-c3ccccn3)cs2)c(C)c1	15%	45µM*	-18%	50µM*	-21%	-3%
N#CCCn1c(=O)c(-c2cc(F)cc(F)c2)nc2cnc(Oc3cccc(Cl)c3)nc21	x	-3%[12.7 µM]	x	x	x	0%
CCCCOc1ccc(CNC(=O)c2cnc3sc(N4CCC(C)CC4)nn3c2=O)cc1	52%	13%[59 µM]	x	23%	-14%	x
CCOC(=O)c1[nH]c2ccccc2c1NC(=O)c1ccco1	10%	-37%[12.7 µM]	-6%	-10%	-15%	50µM*
O=C1CNC(=O)/C(=C/c2cccs2)N1	11%	-19%	-8%	-23%	-16%[57.1 µM]	5%
COc1ccc(C2=NN(C(=O)CCCC(=O)O)C(c3cn(-c4ccccc4)nc3-c3ccccc3)C2)cc1 (stereo not given)	32%	u	-29%	56µM*	56µM*	8%
CCCc1nc(NCCCOCC)c2nnn(Cc3ccccc3)c2n1	34%	17%	1%	-28%	0%	14%
CCOC(=O)C1CCN(S(=O)(=O)CCNC(=O)c2cccc(OC)c2)CC1	11%	18µM*	-7%	-1%	-12%	x
C#CCOCCOCCOCCNc1nc(N2CCN(C(=O)[C@H](CCCCN)n3cc([C@@H](N)C(C)CC)nn3)CC2)nc(N2CCN(C(=O)[C@H](CCCCN)n3cc([C@@H](N)CO)nn3)CC2)n1 (stereo not given in full)	x	u	x	22µM*	x	3%
C#CCOc1ccc(CNC[C@H]2O[C@@H](n3ccc(=O)[nH]c3=O)[C@H](O)[C@@H]2O)cc1	x	x	-5%	x	x	x
Cc1cccc(C2=N[C@@H](Cc3ccccc3)CO2)c1	x	6%	x	x	x	-10%
Fc1cccc(Cc2c(-c3ccccc3)nc3c4ccccc4ccn23)c1	x	x	-10%	x	x	x
C=CCNC(=O)c1ccccc1NC(=O)c1ccccc1SC	31%	x	-16%	3%	-8%	20µM*
CCCCC(=O)NC(=S)NNC(=O)c1ccc(OC)cc1	36%	3%[12.7 µM]	-2%	4%	-1%	1%
COc1cccc(/C=N/n2c(C3CCCCC3)n[nH]c2=S)c1OC	36%	u	u	6%	u	-3%
Cn1cnnc1Sc1nc2ccccc2nc1NS(=O)(=O)c1ccccc1	37%	50µM*	-12%	u	-14%	1%
